Screening results from PubChem.
AmpC inh detg: AmpC beta-lactamase inhibition with detergent present; P00811; AmpC hydrolysis of nitrocefin, absorbance 480 nm, 0.01% Triton; Potency, µM (highest dose often 114 µM), without a hit: at the top dose activity change, negative = inhibition, hits mostly inhibitors; 0.041% of 370,000 active; AID 485294;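 note: 0% = no-compound wells and -100% = no-enzyme wells; nearly all actives have a fitted effect of over 25% in size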
Target sequence (P00811 whole entry, looked up): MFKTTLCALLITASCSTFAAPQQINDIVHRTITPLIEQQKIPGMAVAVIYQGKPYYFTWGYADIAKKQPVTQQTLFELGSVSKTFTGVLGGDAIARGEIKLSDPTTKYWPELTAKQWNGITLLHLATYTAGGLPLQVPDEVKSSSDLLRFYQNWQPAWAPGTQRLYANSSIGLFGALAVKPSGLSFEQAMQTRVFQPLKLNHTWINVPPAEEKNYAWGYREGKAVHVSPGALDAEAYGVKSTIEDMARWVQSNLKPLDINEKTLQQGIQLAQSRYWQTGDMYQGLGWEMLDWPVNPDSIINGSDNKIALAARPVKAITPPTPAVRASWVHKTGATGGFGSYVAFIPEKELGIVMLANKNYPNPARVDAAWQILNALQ
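AmpC (5.3 nM in the dispensed reagent) in 20 mM phosphate pH 7.0 with 0.01% (detergent screen) or 0.0001% Triton X-100 was preincubated with compounds for 15 min at room temperature. Nitrocefin was then added from an 800 uM solution, and hydrolysis was followed at 480 nm.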
Sm TGR block: S. mansoni TGR enzyme inhibition; Q962Y6; purified TGR, DTNB reduction, TNB absorbance 405 nm; Potency, µM (top dose mostly 114 µM), for the others: at the highest dose activity change, negative = inhibition, actives largely listed as inhibitors; 3% of 360,000 active; AID 485364; note: nearly all actives have a fitted effect of over 60% in size
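TGR 20 nM + NADPH 100 uM (dispensed conc.), cpd preinc 15 min RT; start with NADPH (500 uM addition) then DTNB (15 mM addition). Kinetic TNB absorbance, 405 nm filter. Four-parameter Hill fit across titration.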
AmpC no deterg: inhibitors of E. coli AmpC beta-lactamase without detergent; AmpC nitrocefin hydrolysis, absorbance 480 nm, 0.0001% Triton; Potency, µM (top dose mostly 57.1 µM), inactives show top-dose activity change, negative = inhibition, usual class: inhibitors; 0.52% of 330,000 active; AID 485341;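 note: plate controls were no compound for no effect and no enzyme for full effect; nearly all actives have a fitted effect of over 20% in size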
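AmpC (5.3 nM in the dispensed reagent) in 20 mM phosphate pH 7.0 with 0.01% (detergent screen) or 0.0001% Triton X-100 was preincubated with compounds for 15 min at room temperature. Nitrocefin was then added from an 800 uM solution, and hydrolysis was followed at 480 nm.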
Starred values were filed as active, the others as inactive; ? = inconclusive; nt = no result given; [ ] = another dose, or the depositor's remark. The list is not random: actives were taken first. Their share in the collection is about 3.3%. Calls come from the whole dose curve; as a rule, active = well fitted curve in the direction sought with a large enough effect; inconclusive = small, poorly fitted or top-dose-only effect, or another doubt; inactive = no such curve, though single readings can be large; an effect the other way counts as inactive or inconclusive. Unless noted, % is set by controls: 0 for no effect and ±100 for the full control effect; potency is the fitted concentration of half-maximal effect.

SMILES	AmpC inh detg	Sm TGR block	AmpC no deterg
O=C(CSc1nnnn1-c1ccc(C(=O)O)cc1)NC1CC1	4%	1%	-13%
Cc1cc(C)cc(NC(=O)c2ccc(Cn3nc(C)c(Cl)c3C)o2)c1	-11%	?	43%
Cc1ccc(SC(CC(=O)c2ccc(C)cc2)C(=O)O)cc1 (configuration not stated)	-6%	13µM*	-24%
Cc1nc2cccnc2n1-c1cccc(C(=O)N2CCN(c3cccc(Cl)c3)CC2)c1	11%	9%	nt
Cc1ccc(/C=C/C(=O)Nc2nnc(SCc3ccc(C#N)cc3)s2)o1	-16%	-22%	-28%
O=C(O)C1C(=O)NCC1c1ccccc1 (configuration not stated)	?	9%	-15%
O=C1c2ccccc2C(=O)N1c1cccc(-c2csc(Nc3ccc4c(c3)OCO4)n2)c1	-2%	50µM*	-40%
Brc1ccc(-c2nn3c(-c4ccncc4)nnc3s2)o1	?	-4%	-19%
Cc1nnc(CN(C)C(=O)CC2C(=O)NCCN2Cc2ccccc2C)o1 (configuration not stated)	?	28µM*	-8%
C=CCNc1nnc(Cc2ccc(C(C)C)cc2)c(=O)[nH]1	?	-8%	-24%
CCOc1ccc2c(c1)nc(SCC(=O)c1cccs1)n2C	-7%	?	-27%
COc1ccc(CSc2nc3ccncc3n2Cc2nc(-c3ccc(OC)c(OC)c3)oc2C)cc1	23%	6%	nt
O=C(NCc1ccccc1)C(c1ccccn1)N(C(=O)c1csnn1)c1ccccc1F (configuration not stated)	-8%	-1%	-22%
COCCn1c(C)cc(O)c(C(c2ccccc2Cl)N2CCCCC2)c1=O (configuration not stated)	18%	28µM*	nt
CCC1CCCCN1C(=O)CCS(=O)(=O)c1ccccc1 (configuration not stated)	1%	-1%	-3%
Cc1ccc(-c2cc(C(=O)NCc3ccco3)c3ccccc3n2)o1	?	18µM*	-41%
COc1cccc(-c2nc(CS(=O)(=O)CC(=O)NC3CC3)c(C)o2)c1	-4%	?	-5%
Cc1ccc(CS(=O)(=O)Cc2ccc(C(=O)NCCc3ccc(Cl)cc3)o2)cc1	3%	2%	nt
Cc1nc([N+](=O)[O-])c(Sc2nc3ccccc3n2C)n1Cc1ccccc1	-7%	8.9µM*	-12%
COc1ccc(C2CC(=O)N3CN(c4ccc(C)c(Cl)c4)CSC3=C2C#N)cc1 (configuration not stated)	?	45µM*	-48%
CCc1ccc(CNC(=O)CC2C(=O)NCCN2Cc2ccccc2F)nc1 (configuration not stated)	-10%	?	25%
CN(Cc1nccn1C)C(=O)c1cc(COc2ccc3ncccc3c2)on1	4%	-17%	2%
CC(C)Cn1c(N)c(C(=O)COC(=O)c2c(O)c(Cl)cc(Cl)c2Cl)c(=O)n(C)c1=O	-6%	?	-15%
CC(=O)N1CCN(Cc2nc3cc(NC(=O)COc4cccc(C)c4)ccc3n2C)CC1	-3%	-5%	121%
COC(=O)C1=C(C)NC(C)=C(C(=O)OC)C1C(=O)OC(C)C(=O)c1ccccc1 (configuration not stated)	?	2%	-9%
SMILES	AmpC inh detg	Sm TGR block	AmpC no deterg
Cc1ccc(CCNC(=O)C2CC(c3cc(C(F)(F)F)cc(C(F)(F)F)c3)=NO2)cc1 (configuration not stated)	2%	26%	-5%
O=C(CN1CCC2(CC1)OCCO2)c1ccc2cc[nH]c2c1	-10%	45µM*	-14%
CCOC(=O)CC(NC(=O)c1cc2cc(Br)cc(OC)c2oc1=O)c1ccc(OC)cc1 (configuration not stated)	-2%	1%	nt
CCOc1ccc(N2C(=O)C3C(c4ccccc4F)NN(C(=O)c4ccc(C)cc4)C3C2=O)cc1 (configuration not stated)	4%	50µM*	0%
C/C(=N\NC(=O)c1cc(-c2ccco2)nc2ccccc12)c1cccnc1	1%	10µM*	-27%
c1cncc(-c2nc(NCc3ccco3)c3ccccc3n2)c1	0%	25µM*	-50%
CCOc1ccc(-c2cc3nc(C4CCN(C(=O)OC(C)(C)C)CC4)c(C(=O)Nc4cccc(C(F)(F)F)c4)cn3n2)cc1	7%	1%	nt
COc1ccc(C(=O)NC2CCCc3ccccc32)cc1OC1CCN(C(C)=O)CC1 (configuration not stated)	4%	6%	208%
COc1ccc(N2C(=O)C(Cl)=C(Nc3ccccc3O)C2=O)cc1	-9%	40µM*	-43%
Cc1c(NS(=O)(=O)c2cc(C(=O)N(C)Cc3ccccc3)ccc2Cl)c(=O)n(-c2ccccc2)n1C	nt	nt	-1%
O=C(Nn1c(-c2ccc(Br)cc2)nc2ccccc2c1=O)c1ccncc1	4%	9%	-27%
CC(=O)c1ccc(C(=O)N2CCCC(C(=O)c3ccc(Cl)cc3)C2)s1 (configuration not stated)	2%	0%	19%
COc1ccccc1C(=O)NCCNc1ccc([N+](=O)[O-])cc1Cl	-11%	-20%	-15%
Cc1cc(O)c(CN(C)C)c2c1C(=O)/C(=C/c1ccco1)O2	0%	4µM*	-4%
Cc1ccc(S(=O)(=O)N2CCCC2C(=O)OCc2ccco2)cc1 (configuration not stated)	3%	4.5µM*	1%
COCCNC(=O)CSc1cn(CC(=O)N2CCCCCC2)c2ccccc12	3%	3%	nt
O=C(NCc1ccc(Cl)cc1)c1ccc(CSCc2cccc(Cl)c2)o1	-7%	5%	nt
O=C(c1ccc(Br)cc1)C1CCc2occc2C1=O (configuration not stated)	1%	56µM*	-50%
Cn1c(N)c(C(=O)CSc2nc(C3CC3)n(-c3ccccc3)n2)c(=O)n(C)c1=O	4%	-3%	-1%
CCOc1ccc(C(=O)Nc2ccc(S(=O)(=O)Nc3nccc(C)n3)cc2)cc1OCC	7%	3%	-32%
COC(=O)C1=COC(C)C2CN3CCc4c([nH]c5ccccc45)C3CC12 (configuration not stated)	3%	79µM*	11%
Cc1ccc(NC(=O)C2CCCN2S(=O)(=O)c2ccc3nc(-c4ccccc4)[nH]c3c2)cc1F (configuration not stated)	?	-1%	nt
O=C(Cn1cc2c(n1)CCCC2)N1CCc2ccccc21	-10%	-10%	-23%
C/C=C/c1ccc(O)c(OC)c1	-4%	-3%	-26%
